Data on one sequence can be found in paper PMC7862700, “An all-to-all approach to the identification of sequence-specific readers for epigenetic DNA modifications on cytosine”.

Holding throughout (assay): DAPPL (digital affinity profiling via proximity ligation, sequencing); 10 mM Tris-HCl pH 7.5, 50 mM NaCl, 1 mM DTT, 4% glycerol, room temperature, 30 min; GST-TFs on glutathione beads, 16-mer random dsDNA library, 0.1% formaldehyde crosslink after washing; high values mean tight binding
One assay deals with T1, FEV (Homo sapiens, UniProt Q99581 1-238).
T1 sequence: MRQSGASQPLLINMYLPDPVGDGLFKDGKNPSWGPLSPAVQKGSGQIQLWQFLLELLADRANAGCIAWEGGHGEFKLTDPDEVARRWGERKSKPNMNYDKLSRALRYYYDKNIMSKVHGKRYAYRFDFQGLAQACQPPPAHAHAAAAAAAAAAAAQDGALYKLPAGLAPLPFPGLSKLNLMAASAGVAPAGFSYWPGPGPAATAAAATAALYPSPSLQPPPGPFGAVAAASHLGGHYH
The settings on record: protein: recombinant; tags: N-terminal GST; dsDNA, one strand shown. Summed up:
(§1)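 Human transcription factors carrying a GST fusion were produced in yeast, bound to glutathione beads, tagged with DNA barcodes and pooled together with a tag-only sample. Each pool was held with 200 nmole of a random double-stranded 16-mer DNA library in Tris/NaCl/DTT/glycerol buffer for 30 min at room temperature, then washed, crosslinked in 0.1% formaldehyde, proximity-ligated with BsaI/T4 ligase (1 h, 37 °C), PCR-amplified and sequenced on an Illumina NextSeq500. Binding signal is the read frequency of each hexamer for a given factor divided by its frequency in the tag-only sample.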

In a further assay the target is ETV5 (Homo sapiens, UniProt P41161 1-510). To be noted: protein: recombinant; tags: N-terminal GST; dsDNA, one strand shown. Summed up: as §1
The target in the next assay is HSF1 (Homo sapiens, UniProt Q00613 1-529). The settings on record: protein: recombinant; tags: N-terminal GST; chain copies: 3; dsDNA, one strand shown. Summed up:
as §1

The target of another assay is T2, SPIC (Homo sapiens, UniProt Q8N5J4 1-248).
T2 sequence: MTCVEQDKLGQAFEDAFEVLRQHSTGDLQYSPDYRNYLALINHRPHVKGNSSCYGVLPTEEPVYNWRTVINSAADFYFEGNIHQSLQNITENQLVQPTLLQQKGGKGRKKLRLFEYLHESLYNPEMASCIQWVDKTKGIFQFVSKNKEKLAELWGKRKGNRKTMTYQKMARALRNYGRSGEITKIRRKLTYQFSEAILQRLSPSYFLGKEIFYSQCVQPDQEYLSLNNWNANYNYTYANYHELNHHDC
The settings on record: protein: recombinant; tags: N-terminal GST; dsDNA, one strand shown. Summed up: as §1

Another assay deals with ELF4 (Homo sapiens, UniProt Q99607 1-663). To be noted: protein: recombinant; tags: N-terminal GST; dsDNA, one strand shown. Summed up: as §1
The next assay addresses T3, ELK4 (Homo sapiens, UniProt P28324-2 1-405).
T3 sequence: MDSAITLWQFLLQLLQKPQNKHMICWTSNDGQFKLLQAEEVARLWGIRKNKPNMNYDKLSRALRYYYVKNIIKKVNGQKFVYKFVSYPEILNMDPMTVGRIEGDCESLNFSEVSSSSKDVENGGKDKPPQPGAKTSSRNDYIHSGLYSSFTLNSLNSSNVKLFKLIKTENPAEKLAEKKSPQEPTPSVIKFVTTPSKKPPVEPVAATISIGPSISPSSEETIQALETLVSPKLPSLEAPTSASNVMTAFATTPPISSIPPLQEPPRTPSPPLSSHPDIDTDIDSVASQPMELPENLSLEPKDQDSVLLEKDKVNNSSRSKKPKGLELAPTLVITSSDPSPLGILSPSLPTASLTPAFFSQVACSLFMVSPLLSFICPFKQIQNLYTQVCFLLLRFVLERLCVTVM
To be noted: protein: recombinant; tags: N-terminal GST; dsDNA, one strand shown. Summed up: as §1

The target in another assay is T4, ETV2 (Homo sapiens, UniProt O00321 1-342).
T4 sequence: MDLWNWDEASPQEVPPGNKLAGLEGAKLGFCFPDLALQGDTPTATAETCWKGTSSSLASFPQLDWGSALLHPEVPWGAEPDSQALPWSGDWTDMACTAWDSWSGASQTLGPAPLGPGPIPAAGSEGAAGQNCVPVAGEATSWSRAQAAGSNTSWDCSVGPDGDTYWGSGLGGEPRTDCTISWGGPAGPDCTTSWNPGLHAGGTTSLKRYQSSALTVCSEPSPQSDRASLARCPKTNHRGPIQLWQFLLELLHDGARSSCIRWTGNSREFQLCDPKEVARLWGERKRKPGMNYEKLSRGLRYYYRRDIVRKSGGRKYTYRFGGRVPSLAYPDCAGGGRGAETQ
To be noted: protein: recombinant; tags: N-terminal GST; dsDNA, one strand shown. Summed up: as §1

The target of the next assay is T5, ELF3 (Homo sapiens, UniProt P78545 1-371).
T5 sequence: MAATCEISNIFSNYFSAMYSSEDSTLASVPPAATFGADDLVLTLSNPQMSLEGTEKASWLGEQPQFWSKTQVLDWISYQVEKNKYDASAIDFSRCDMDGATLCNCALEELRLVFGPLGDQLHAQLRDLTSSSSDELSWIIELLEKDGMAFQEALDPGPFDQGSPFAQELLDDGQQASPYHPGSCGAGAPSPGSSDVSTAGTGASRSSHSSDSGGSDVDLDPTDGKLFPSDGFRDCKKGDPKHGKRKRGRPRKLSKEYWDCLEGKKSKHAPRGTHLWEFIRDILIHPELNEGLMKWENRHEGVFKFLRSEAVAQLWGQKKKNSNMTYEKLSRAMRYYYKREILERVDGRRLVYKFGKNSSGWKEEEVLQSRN
The settings on record: protein: recombinant; tags: N-terminal GST; dsDNA, one strand shown. Summed up: as §1

A further assay has as its target CRX (Homo sapiens, UniProt O43186 1-299). The settings on record: protein: recombinant; tags: N-terminal GST; dsDNA, one strand shown. Summed up: as §1
The target in a further assay is ETV1 (Homo sapiens, UniProt P50549 1-477). To be noted: protein: recombinant; tags: N-terminal GST; dsDNA, one strand shown. Summed up:
as §1

In the next assay the target is T6, ERF (Homo sapiens, UniProt P50548 1-548).
T6 sequence: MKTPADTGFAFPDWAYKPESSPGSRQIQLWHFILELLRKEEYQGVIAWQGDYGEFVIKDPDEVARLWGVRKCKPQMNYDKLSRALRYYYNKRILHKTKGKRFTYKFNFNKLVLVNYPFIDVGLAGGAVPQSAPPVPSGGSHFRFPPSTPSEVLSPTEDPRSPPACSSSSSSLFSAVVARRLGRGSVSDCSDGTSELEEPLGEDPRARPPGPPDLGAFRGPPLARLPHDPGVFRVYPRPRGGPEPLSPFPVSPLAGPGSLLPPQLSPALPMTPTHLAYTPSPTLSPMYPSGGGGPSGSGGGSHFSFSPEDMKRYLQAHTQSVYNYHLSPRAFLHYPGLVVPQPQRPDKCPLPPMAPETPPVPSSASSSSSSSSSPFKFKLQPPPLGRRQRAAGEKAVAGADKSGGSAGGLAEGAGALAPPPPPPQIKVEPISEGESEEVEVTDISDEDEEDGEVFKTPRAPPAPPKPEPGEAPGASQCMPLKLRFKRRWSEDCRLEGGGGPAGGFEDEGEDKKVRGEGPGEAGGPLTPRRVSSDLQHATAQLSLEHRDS
The settings on record: protein: recombinant; tags: N-terminal GST; dsDNA, one strand shown. Summed up: as §1

The target of the next assay is T7, ETV3L (Homo sapiens, UniProt Q6ZN32 1-361).
T7 sequence: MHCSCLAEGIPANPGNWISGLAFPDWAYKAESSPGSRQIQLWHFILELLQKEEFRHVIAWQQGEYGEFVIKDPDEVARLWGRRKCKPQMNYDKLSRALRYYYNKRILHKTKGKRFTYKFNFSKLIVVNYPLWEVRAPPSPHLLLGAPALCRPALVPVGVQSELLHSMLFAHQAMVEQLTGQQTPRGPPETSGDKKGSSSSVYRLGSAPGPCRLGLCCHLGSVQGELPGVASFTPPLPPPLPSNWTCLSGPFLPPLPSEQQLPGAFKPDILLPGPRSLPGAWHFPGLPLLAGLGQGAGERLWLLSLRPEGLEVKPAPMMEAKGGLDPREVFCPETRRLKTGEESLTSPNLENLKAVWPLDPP
To be noted: protein: recombinant; tags: N-terminal GST; dsDNA, one strand shown. Summed up:
as §1

Another assay has as its target T8, ETS2 (Homo sapiens, UniProt P15036 1-469).
T8 sequence: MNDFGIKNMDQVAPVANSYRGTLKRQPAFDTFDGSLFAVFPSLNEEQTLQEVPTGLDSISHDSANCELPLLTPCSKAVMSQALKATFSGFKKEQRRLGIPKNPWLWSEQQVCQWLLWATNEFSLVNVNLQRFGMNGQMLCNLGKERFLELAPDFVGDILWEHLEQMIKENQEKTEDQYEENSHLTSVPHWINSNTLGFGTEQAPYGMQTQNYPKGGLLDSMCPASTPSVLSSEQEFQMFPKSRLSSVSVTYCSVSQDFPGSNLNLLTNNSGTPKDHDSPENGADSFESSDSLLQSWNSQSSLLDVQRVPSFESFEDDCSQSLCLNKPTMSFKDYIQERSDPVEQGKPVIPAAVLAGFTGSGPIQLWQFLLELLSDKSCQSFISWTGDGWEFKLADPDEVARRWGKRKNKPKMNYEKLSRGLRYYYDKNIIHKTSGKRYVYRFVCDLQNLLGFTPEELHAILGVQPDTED
To be noted: protein: recombinant; tags: N-terminal GST; dsDNA, one strand shown. Summed up:
as §1

A further assay deals with T9, SPDEF (Homo sapiens, UniProt O95238 1-335).
T9 sequence: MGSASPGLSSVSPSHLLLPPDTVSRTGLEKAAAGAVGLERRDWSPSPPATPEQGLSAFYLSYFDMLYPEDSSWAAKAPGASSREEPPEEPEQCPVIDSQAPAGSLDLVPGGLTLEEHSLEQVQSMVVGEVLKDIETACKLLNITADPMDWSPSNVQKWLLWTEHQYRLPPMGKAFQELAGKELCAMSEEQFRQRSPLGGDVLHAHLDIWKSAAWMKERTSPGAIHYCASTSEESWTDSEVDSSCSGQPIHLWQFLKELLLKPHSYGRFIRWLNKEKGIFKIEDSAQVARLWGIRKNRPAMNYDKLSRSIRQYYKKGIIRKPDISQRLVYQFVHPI
To be noted: protein: recombinant; tags: N-terminal GST; dsDNA, one strand shown. Summed up: as §1

For another assay, the target named is T10, ETV7 (Homo sapiens, UniProt Q9Y603 1-341).
T10 sequence: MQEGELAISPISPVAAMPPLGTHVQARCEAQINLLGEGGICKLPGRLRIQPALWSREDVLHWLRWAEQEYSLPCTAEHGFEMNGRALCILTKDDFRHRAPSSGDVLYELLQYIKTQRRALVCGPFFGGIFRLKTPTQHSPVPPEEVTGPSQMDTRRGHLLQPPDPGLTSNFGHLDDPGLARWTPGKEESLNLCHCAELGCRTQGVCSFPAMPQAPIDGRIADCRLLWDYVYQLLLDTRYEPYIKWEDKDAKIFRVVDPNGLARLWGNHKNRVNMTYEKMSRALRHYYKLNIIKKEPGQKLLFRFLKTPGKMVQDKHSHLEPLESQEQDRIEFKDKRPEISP
To be noted: protein: recombinant; tags: N-terminal GST; dsDNA, one strand shown. Summed up:
as §1

In a further assay the target is T11, ELF5 (Homo sapiens, UniProt Q9UKW6-2 1-255).
T11 sequence: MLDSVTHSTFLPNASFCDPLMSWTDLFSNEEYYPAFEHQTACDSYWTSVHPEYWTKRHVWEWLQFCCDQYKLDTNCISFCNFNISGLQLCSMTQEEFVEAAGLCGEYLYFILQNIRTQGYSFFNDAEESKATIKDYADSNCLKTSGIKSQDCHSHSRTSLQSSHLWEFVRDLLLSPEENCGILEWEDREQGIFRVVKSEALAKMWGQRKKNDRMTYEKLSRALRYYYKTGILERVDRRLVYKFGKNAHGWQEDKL
The settings on record: protein: recombinant; tags: N-terminal GST; dsDNA, one strand shown. Summed up:
as §1

The next assay deals with T12, ETV3 (Homo sapiens, UniProt P41162-2 1-143).
T12 sequence: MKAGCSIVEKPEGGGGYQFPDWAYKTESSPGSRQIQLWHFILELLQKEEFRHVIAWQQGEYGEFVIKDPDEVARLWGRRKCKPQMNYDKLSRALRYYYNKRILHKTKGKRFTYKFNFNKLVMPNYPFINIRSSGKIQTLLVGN
To be noted: protein: recombinant; tags: N-terminal GST; dsDNA, one strand shown. Summed up: as §1

A further assay concerns the target ETV6 (Homo sapiens, UniProt P41212 1-452). The settings on record: protein: recombinant; tags: N-terminal GST; dsDNA, one strand shown. Summed up: as §1

ELF4, sequence (Q99607 whole entry): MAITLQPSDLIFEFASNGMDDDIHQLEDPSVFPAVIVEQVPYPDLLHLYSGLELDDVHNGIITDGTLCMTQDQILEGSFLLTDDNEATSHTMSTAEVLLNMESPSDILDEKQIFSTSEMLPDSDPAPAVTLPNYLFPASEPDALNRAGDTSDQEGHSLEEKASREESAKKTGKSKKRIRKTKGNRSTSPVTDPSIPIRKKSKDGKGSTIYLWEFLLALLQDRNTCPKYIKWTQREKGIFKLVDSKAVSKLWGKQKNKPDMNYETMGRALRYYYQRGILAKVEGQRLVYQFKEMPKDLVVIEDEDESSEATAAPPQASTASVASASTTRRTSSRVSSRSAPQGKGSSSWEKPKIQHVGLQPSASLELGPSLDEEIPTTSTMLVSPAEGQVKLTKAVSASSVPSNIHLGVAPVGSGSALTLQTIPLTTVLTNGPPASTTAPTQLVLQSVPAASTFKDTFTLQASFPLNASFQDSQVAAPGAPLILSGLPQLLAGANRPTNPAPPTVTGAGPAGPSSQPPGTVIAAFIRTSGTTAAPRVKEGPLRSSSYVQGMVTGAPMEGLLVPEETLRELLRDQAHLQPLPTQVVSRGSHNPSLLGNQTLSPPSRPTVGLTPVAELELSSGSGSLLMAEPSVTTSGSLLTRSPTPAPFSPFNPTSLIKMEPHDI
ETV5, sequence (P41161 whole entry): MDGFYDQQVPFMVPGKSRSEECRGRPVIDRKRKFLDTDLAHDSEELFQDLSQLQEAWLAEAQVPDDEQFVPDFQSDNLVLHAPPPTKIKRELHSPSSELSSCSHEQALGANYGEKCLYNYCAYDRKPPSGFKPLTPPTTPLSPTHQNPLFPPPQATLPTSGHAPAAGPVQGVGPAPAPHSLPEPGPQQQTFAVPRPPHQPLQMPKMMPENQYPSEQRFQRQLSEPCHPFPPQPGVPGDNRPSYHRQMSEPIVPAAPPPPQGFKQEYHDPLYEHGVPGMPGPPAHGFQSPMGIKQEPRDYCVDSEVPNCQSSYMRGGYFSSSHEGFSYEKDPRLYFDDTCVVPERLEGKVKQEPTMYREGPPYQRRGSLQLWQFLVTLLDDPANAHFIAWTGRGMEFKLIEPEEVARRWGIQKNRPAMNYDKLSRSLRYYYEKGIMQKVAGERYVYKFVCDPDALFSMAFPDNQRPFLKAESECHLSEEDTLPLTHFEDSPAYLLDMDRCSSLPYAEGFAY
ETV1, sequence (P50549 whole entry): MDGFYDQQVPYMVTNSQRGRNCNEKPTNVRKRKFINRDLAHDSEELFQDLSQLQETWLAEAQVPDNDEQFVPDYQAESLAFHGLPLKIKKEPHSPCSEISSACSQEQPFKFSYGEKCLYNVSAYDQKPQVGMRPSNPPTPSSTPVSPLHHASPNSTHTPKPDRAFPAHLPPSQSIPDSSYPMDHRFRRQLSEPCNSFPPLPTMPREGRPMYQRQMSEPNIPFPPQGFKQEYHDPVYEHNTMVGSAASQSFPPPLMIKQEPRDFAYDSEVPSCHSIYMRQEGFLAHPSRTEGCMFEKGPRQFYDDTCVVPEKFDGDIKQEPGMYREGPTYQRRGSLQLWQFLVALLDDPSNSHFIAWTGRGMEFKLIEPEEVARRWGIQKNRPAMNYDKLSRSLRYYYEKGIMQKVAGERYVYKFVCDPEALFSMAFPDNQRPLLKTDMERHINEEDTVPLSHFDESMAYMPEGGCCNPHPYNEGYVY
CRX, sequence (O43186 whole entry): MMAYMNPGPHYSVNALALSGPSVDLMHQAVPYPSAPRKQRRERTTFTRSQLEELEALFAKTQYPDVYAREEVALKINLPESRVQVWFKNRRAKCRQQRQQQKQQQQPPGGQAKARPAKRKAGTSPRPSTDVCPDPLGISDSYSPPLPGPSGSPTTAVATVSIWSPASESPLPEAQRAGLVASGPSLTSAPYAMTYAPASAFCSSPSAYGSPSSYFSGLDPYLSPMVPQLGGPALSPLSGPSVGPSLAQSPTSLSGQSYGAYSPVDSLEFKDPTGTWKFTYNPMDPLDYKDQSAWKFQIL
HSF1, sequence (Q00613 whole entry): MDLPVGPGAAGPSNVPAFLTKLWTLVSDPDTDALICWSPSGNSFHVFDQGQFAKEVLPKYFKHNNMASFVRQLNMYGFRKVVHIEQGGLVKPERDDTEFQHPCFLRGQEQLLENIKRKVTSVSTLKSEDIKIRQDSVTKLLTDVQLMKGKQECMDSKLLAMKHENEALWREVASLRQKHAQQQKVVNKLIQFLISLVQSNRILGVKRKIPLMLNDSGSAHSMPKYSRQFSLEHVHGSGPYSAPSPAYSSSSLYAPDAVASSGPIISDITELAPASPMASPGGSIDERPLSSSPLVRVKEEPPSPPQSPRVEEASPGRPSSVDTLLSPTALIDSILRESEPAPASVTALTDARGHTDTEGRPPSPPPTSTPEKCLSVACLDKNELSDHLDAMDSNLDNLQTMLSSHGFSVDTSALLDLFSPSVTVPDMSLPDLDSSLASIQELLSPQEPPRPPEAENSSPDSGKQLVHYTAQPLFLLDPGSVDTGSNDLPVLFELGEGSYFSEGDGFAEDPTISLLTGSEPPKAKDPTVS
ETV6, sequence (P41212 whole entry): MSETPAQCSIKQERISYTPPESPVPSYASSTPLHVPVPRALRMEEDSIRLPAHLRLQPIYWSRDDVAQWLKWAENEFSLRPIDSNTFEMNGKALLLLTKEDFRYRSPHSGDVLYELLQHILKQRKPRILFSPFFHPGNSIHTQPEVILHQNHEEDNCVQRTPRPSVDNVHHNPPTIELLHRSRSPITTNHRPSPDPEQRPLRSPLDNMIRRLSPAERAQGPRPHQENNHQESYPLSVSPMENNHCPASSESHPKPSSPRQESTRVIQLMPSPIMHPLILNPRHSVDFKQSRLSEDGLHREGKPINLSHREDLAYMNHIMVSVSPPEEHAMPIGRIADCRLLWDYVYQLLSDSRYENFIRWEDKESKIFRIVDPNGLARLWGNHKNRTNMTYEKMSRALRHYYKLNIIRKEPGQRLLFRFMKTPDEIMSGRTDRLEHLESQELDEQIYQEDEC

As for TCCTCG, the binding signal is 1.37 fold enrichment (6-mer frequency, TF over GST control) in the assay with FEV; 1.51 fold enrichment (6-mer frequency, TF over GST control) with ETV5; 1.54 fold enrichment (6-mer frequency, TF over GST control) with HSF1; 1.45 fold enrichment (6-mer frequency, TF over GST control) in the assay with SPIC; 1.51 fold enrichment (6-mer frequency, TF over GST control) with ELF4; 1.41 fold enrichment (6-mer frequency, TF over GST control) with ELK4. Also, the binding signal with ETV2 was 1.66 fold enrichment (6-mer frequency, TF over GST control); with ELF3, 1.53 fold enrichment (6-mer frequency, TF over GST control); with CRX, 1.37 fold enrichment (6-mer frequency, TF over GST control); with ETV1, 1.65 fold enrichment (6-mer frequency, TF over GST control); with ERF, 1.48 fold enrichment (6-mer frequency, TF over GST control); with ETV3L it was 1.57 fold enrichment (6-mer frequency, TF over GST control). For the same sequence, the binding signal with ETS2 was 1.35 fold enrichment (6-mer frequency, TF over GST control); with SPDEF, 1.33 fold enrichment (6-mer frequency, TF over GST control); with ETV7, 1.49 fold enrichment (6-mer frequency, TF over GST control); with ELF5, 1.93 fold enrichment (6-mer frequency, TF over GST control); with ETV3, 1.5 fold enrichment (6-mer frequency, TF over GST control); with ETV6, 1.48 fold enrichment (6-mer frequency, TF over GST control).
